High-throughput results from PubChem BioAssay.
An excerpt weighted towards active compounds, which were near 7.3% of everything screened.
HCV inh = qHTS Assay for Inhibitors of Hepatitis C Virus (HCV); 340,000 compounds, 3.4% hits; AID 651820, 2012; Potency, µM (highest dose often 41.8 µM), usual class: inhibitors; Huh7.5.1 HCVcc-Cre infection, luciferase reporter, 44 h; active = well fitted inhibition curve with a large enough effect; inconclusive = small, poorly fitted or top-dose-only effect, or another doubt; inactive = no such curve, though single readings can be large or run the other way
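Reporter virus HCVcc-Cre (~0.5 moi) infects cells exposed to compound; seeding density 1,000 cells/well with 4 h settling beforehand. Luminescence, 15 sec read, taken 44 h post-infection following a 15 min RT substrate incubation.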
HCMV antiviral = qHTS Assay for inhibitors of the human cytomegalovirus (HCMV). HFF cells, HCMV-luciferase reporter, 72 h; hits give low values. activity change, negative = inhibition, % at 57.5 µM. 410,000 compounds, 4.5% hits; in the data active = activity change below about -60%; inconclusive = no clear call, values can overlap the other calls; inactive = above about -39%
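After 16 h attachment at 37C, HFF cells received test compound and HCMV-luciferase (1 PFU/cell); reporter luminescence read 72 h later, data normalized against buffer-only and known inhibitor Salinomycin.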
VACV Venus inh = qHTS for Stage-Specific Inhibitors of Vaccinia Orthopoxvirus: Venus Reporter Primary qHTS. Potency, µM (top dose mostly 36.5 µM), hits mostly inhibitors. 330,000 compounds, 0.46% hits. Vaccinia virus Venus reporter expression, fluorescence; calls by dose curve; tested in A549 cells; note: nearly all actives have a fitted effect of over 30% in size
VACV mCherry inh = qHTS for Stage-Specific Inhibitors of Vaccinia Orthopoxvirus: mCherry Reporter Primary qHTS; Potency, µM (highest dose often 36.5 µM), hits mostly inhibitors; 310,000 compounds, 0.63% hits; Vaccinia virus mCherry reporter infection, fluorescence; AID 720579, 2013; calls by dose curve; tested in A549 cells; note: nearly all actives have a fitted effect of over 35% in size
FMDV antiviral = High Throughput Screening for Foot and Mouth Disease Virus Antivirals; FMDV antiviral cell-based qHTS; Potency, µM (titrated, usually from 57.9 µM), hits mostly inhibitors; 410,000 compounds, 1.2% hits; AID 1159524, 2015; calls by dose curve; tested in HEK293T cells; note: read-out not given here; nearly all actives have a fitted effect of over 45% in size
Large screens that a line does not name were inactive.

CC(C)c1onc(C(=O)N2CCN(c3ccccc3)CC2)c1[N+](=O)[O-]	FMDV antiviral inconclusive (no result: VACV Venus inh, VACV mCherry inh)
COc1ccc2oc(=N)c(C(=O)Nc3ccc(F)cc3)cc2c1	HCMV antiviral -62, VACV mCherry inh inconclusive
N#Cc1ccc(CN2CCC3(CC2)CCN(C(=O)c2ccco2)CC3)cc1	none (no result: HCV inh, HCMV antiviral, VACV Venus inh, VACV mCherry inh)
COc1ccc(-c2cn[nH]c2-c2ccc(OCc3ccccc3)cc2O)cc1OC	HCV inh inconclusive, VACV Venus inh inconclusive, VACV mCherry inh 11µM, FMDV antiviral inconclusive
O=C(Nc1ccc(Oc2ccccc2)cc1)c1csc([C@H]2C[C@H](O)[C@@H](CO)O2)n1	HCMV antiviral -97.0, FMDV antiviral 7.94µM (no result: HCV inh)
CCOc1ccc(-c2cc(C)[n+](CCN3CCOCC3)c(-c3ccc(OCC)cc3)c2)cc1	HCMV antiviral -82, FMDV antiviral inconclusive
CC(=O)[C@H]1CC[C@H]2[C@@H]3CC=C4C[C@@H](OS(=O)(=O)O)CC[C@]4(C)[C@H]3CC[C@]12C	HCMV antiviral -71.0
COC(=O)C1CN(C#N)N(c2ccc(Cl)cc2)C12c1ccccc1-c1ccccc12 (configuration not stated)	HCV inh 3.98µM, VACV Venus inh inconclusive, VACV mCherry inh inconclusive, FMDV antiviral 3.55µM (no result: HCMV antiviral)
CCOc1ccccc1C(=O)N1CCC(c2nc3ccccc3o2)CC1	none (no result: HCV inh)
O=C(O[C@H]1CC[C@@]23CCCN2C(=O)CCC[C@H]3[C@H]1Cc1ccccc1)N1CCCC1	none (no result: HCV inh, VACV Venus inh, VACV mCherry inh, FMDV antiviral)
CCOc1ccc2nc(C)cc(Nc3cccc([N+](=O)[O-])c3)c2c1	HCV inh inconclusive, HCMV antiviral -97, VACV Venus inh inconclusive, VACV mCherry inh 11µM
COc1ccc(F)c(CN2CCOc3ccc(CN4CCCCC4CO)cc3C2)c1 (configuration not stated)	none (no result: HCV inh, HCMV antiviral)
COC(=O)c1ccccc1C(=O)N1CCOc2ccc(CN3CCN(c4ccccn4)CC3)cc2C1	none (no result: HCV inh, HCMV antiviral)
CCc1cccc(NC(=O)CN2C(=O)COc3ccc(S(=O)(=O)Nc4ccccc4)cc32)c1	none (no result: HCV inh)
CCOC(=O)N1CCN(C(=O)Cc2ccc(Cl)cc2)CC1	none (no result: VACV mCherry inh)
O=S(=O)(NCc1ccc(Cl)c(Cl)c1)c1cc(Cl)ccc1N1CC[C@@H](O)C1	none (no result: HCV inh, VACV Venus inh, VACV mCherry inh, FMDV antiviral)
O=C(Cc1cccc2ccccc12)Nc1ccc(OC(F)F)c(Cl)c1	none
CCOc1ccc2oc(C(=O)N3CCN(c4ccccn4)CC3)c(C)c2c1	none
Cc1ccc(-c2csc3nnc(SCC(=O)NCc4ccc5c(c4)OCO5)n23)cc1	HCV inh 6.3µM (no result: VACV Venus inh, VACV mCherry inh)
O=C(CN1N=C(c2ccc(Cl)cc2)CCC1=O)NCc1ccc(F)cc1	none (no result: HCV inh)
CC(=O)n1cc([C@@H]2C=C(C(=O)N3CCN(Cc4ccccc4)CC3)O[C@H](OCc3ccc(CO)cc3)C2)c2ccccc21	HCV inh inconclusive, HCMV antiviral -73.9, VACV Venus inh inconclusive, FMDV antiviral inconclusive
CC(=O)Nc1cccc(NC(=O)Nc2cccc(Cl)c2C)c1	HCMV antiviral -71.0
Cc1ccc(NC(=O)c2ccc(C)c(S(=O)(=O)N3CCCCCC3)c2)cc1	HCMV antiviral inconclusive (no result: HCV inh)
COc1cccc(NC(=O)Cn2cnc3c(nc4n3CCCCC4)c2=O)c1	none (no result: HCV inh)
Oc1ccc(Br)cc1-c1cc(-c2ccco2)[nH]n1	HCV inh inconclusive, VACV Venus inh inconclusive (no result: VACV mCherry inh)
Cc1ccc(CCNC(=O)CCSCc2ccccc2F)cc1	none (no result: HCV inh)
Cc1nc2ccc([N+](=O)[O-])cc2s1	HCMV antiviral inconclusive
Cc1ccc(NC(=O)CSc2ncnc3ccccc23)cc1S(=O)(=O)N1CCCCCC1	HCV inh inconclusive, VACV Venus inh inconclusive, VACV mCherry inh inconclusive, FMDV antiviral 8.9µM
CN(C)Cc1ccccc1-c1nc(N2CCOCC2)c2ccccc2n1	none (no result: HCV inh, HCMV antiviral)
CS(=O)(=O)c1ncc(Cl)c(C(=O)Nc2ccc(N3CCOCC3)cc2)n1	HCV inh inconclusive (no result: HCMV antiviral, FMDV antiviral)
CCN1/C(=C/c2ccc3cc(C)ccc3[n+]2CC)Sc2ccccc21	HCV inh 1.58µM, HCMV antiviral -101.8, FMDV antiviral 20µM (no result: VACV Venus inh, VACV mCherry inh)
CC(C)(C)c1ccc(S(=O)(=O)c2cnc(SCC(=O)Nc3ccc4c(c3)OCCO4)[nH]c2=O)cc1	none (no result: HCV inh)
CCCc1cc(=O)n2c(C(=O)Nc3ccc(OCC)cc3)c(C(=O)Nc3ccc(C)cc3)sc2n1	HCMV antiviral -83.7 (no result: HCV inh)
COc1ccc([N+](=O)[O-])cc1NC(=O)C(C)Sc1nc(-c2ccccc2)cs1 (configuration not stated)	HCV inh 13µM
Cc1ccc(/C=N/NC(=O)c2c(-c3ccccc3)noc2C)c(O)c1	HCMV antiviral -110 (no result: HCV inh, VACV Venus inh, VACV mCherry inh, FMDV antiviral)
Cc1ccc(N2CCN(C(=O)Nc3cn(CC(C)C)c(=O)c4ccccc34)CC2)c(C)c1	VACV mCherry inh inconclusive (no result: HCV inh)
CCN1C=C(Cc2cccs2)C2=C(C1)C(c1cccs1)C(C#N)=C(N)O2 (configuration not stated)	HCV inh inconclusive, FMDV antiviral 20µM
